Assay [1] in a line: BET inhibitor-based combinations targeting novel dependencies in MECOM-rearranged (r) AML: SET-2 cell line (AID 2202231). Also: nearly all actives have a fitted effect of over 35% in size. Also: potency is read from the fitted curve at half-maximal effect.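 As to viability: plate controls were DMSO treated cells for no effect and wells without cells for full effect.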 Conditions: SET-2 AML cells viability, CellTiter-Glo luminescence, 48 h; viability: active compounds read low, concentration not given here. The gist of the method:
(§1)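 Each compound was tested at eleven concentrations on cells seeded at 500/well. After two days' incubation, ATP-based luminescence reported viability; responses relative to DMSO and blank wells yielded AUC and cell-line-centred Z-AUC.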
(ATP-based viability assays read luminescence as a measure of living cells.)

The nature of assay [2]: BET inhibitor-based combinations targeting novel dependencies in MECOM-rearranged (r) AML: OCI-AML3 cell line (AID 2202232). Also: nearly all actives have a fitted effect of over 35% in size. Also: potency is read from the fitted curve at half-maximal effect. Particulars: Potency: OCI-AML3 viability. In outline: as §1
Assay [3] is described as follows: BET inhibitor-based combinations targeting novel dependencies in MECOM-rearranged (r) AML: MV-4-11 cell line (AID 2202233). Also: nearly all actives have a fitted effect of over 45% in size. Also: potency is read from the fitted curve at half-maximal effect. In outline: (§2)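 First, 500 cells per well were seeded; next, drugs were pinned as 11-point doses; then plates sat 48 hr in the incubator; finally CellTiter-Glo was added and luminescence read, with AUC and Z-AUC computed.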
The nature of assay [4]: BET inhibitor-based combinations targeting novel dependencies in MECOM-rearranged (r) AML: UCSD-AML1 cell line (AID 2202235). Also: nearly all actives have a fitted effect of over 40% in size. Also: potency is read from the fitted curve at half-maximal effect. In outline: as §2
Assay [5] in a line: BET inhibitor-based combinations targeting novel dependencies in MECOM-rearranged (r) AML: AML-191 cell line (AID 2202236; also: nearly all actives have a fitted effect of over 35% in size; also: potency is read from the fitted curve at half-maximal effect). In outline:
as §1

Assay [6] in a line: BET inhibitor-based combinations targeting novel dependencies in MECOM-rearranged (r) AML: AML-194 cell line (AID 2202237; also: nearly all actives have a fitted effect of over 40% in size; also: potency is read from the fitted curve at half-maximal effect). The gist of the method:
as §1

The nature of assay [7]: BET inhibitor-based combinations targeting novel dependencies in MECOM-rearranged (r) AML: HNT-34 cell line (AID 2202234). Also: nearly all actives have a fitted effect of over 35% in size. Also: potency is read from the fitted curve at half-maximal effect. In outline:
as §2

Assay [8] addresses Aldehyde dehydrogenase, mitochondrial (Homo sapiens) (UniProt P05091). The assay can be described thus: qHTS for Inhibitors of the Aldehyde Dehydrogenase Family (ALDH2) Primary screen (AID 2061308).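 Also: plate controls were vehicle for no effect and reference inhibitor for full effect; nearly all actives have a fitted effect of over 55% in size.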 On the technique in general: qHTS replaces the single test concentration by a dilution series.
Assay [9] concerns the target Retinaldehyde dehydrogenase 3 (Homo sapiens) (UniProt P47895). Description: qHTS for Inhibitors of the Aldehyde Dehydrogenase Family (ALDH1A3) Primary screen (AID 2061315).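 Also: plate controls were DMSO vehicle for no effect and reference inhibitor for full effect.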
For assay [10] the target is unchanged. Description: qHTS for Inhibitors of the Aldehyde Dehydrogenase Family (ALDH1A3) Confirmatory screens (AID 2061311). Also: potency is read from the fitted curve at half-maximal effect; nearly all actives have a fitted effect of over 60% in size.
Assay [11] addresses Retinal dehydrogenase 2 (Homo sapiens) (UniProt O94788). The assay can be described thus: qHTS for Inhibitors of the Aldehyde Dehydrogenase Family (ALDH1A2) Confirmation screens (AID 2061314). Also: potency is read from the fitted curve at half-maximal effect; nearly all actives have a fitted effect of over 65% in size.
Assay [12] concerns the target Aldehyde dehydrogenase 1A1 (Homo sapiens) (UniProt P00352). Description: qHTS for Inhibitors of the Aldehyde Dehydrogenase Family (ALDH1A1) Confirmatory screens (AID 2061316). Also: potency is read from the fitted curve at half-maximal effect; nearly all actives have a fitted effect of over 65% in size.

Molecules are shown by their SMILES. Inconclusive results are not listed. Unmarked numbers belong to inactive results. The source made the active and inactive calls. Calls follow the shape of the dose curve; as a rule, active = well fitted curve in the direction sought with a large enough effect; inconclusive = small, poorly fitted or top-dose-only effect, or another doubt; inactive = no such curve, though single readings can be large; an effect the other way counts as inactive or inconclusive.

In general, viability refers to a read-out of living cells in per cent, often relative to untreated cells.

As to `COC[C@H]1OC(=O)c2coc3c2[C@@]1(C)C1=C(C3=O)[C@@H]2CC[C@H](O)[C@@]2(C)C[C@H]1OC(C)=O`, the Potency in assay [1] is 18.6 µM (active); in assay [2], 10.5 µM (active); in assay [3], 5.9 µM (active); in [4] it was 1.66 µM (active); in assay [5], 7.42 µM (active); in assay [6], 8.33 µM (active).

Regarding `COc1cc(C)[nH]c(=O)c1CNC(=O)c1c(C)n([C@H](C)C2CCN(CC(F)(F)F)CC2)c2ccccc12`, in assay [1], the viability was 101%. Also, the Potency in assay [2] was 14.8 µM (active). The Potency entry in assay [3], in assay [7], in assay [4], in assay [5] and in assay [6] was “inactive” in each case.

Take `C=C[C@H]1CN2CCC1C[C@@H]2[C@@H](O)c1ccnc2ccccc12` (some centres undefined): the viability in assay [1] was 98.5%. The Potency result in assay [2], in [7], in [4], in assay [5] and in assay [6] was “inactive” in each case. Also, the Potency in assay [3] was 5.9 µM (active).

Turning to `COc1ccc(C(=O)c2c(C)n(CCN3CCOCC3)c3ccccc23)cc1`, the Potency in assay [1] is 8.33 µM (active); in assay [2] it was 3.72 µM (active); in assay [3], 2.63 µM (active); in assay [7], 2.35 µM (active); in assay [4], 1.86 µM (active); in assay [6], 1.48 µM (active).

As to `Cc1[nH]nc2ccc(-c3cncc(OC[C@@H](N)Cc4c[nH]c5ccccc45)c3)cc12`, the Potency result in assay [8] and in assay [9] was “inactive” each time. Moreover, the Potency in assay [1] is 1.05 µM (active); in assay [3], 0.263 µM (active); in assay [7] it was 0.742 µM (active); in assay [4], 0.468 µM (active); in assay [5], 0.833 µM (active).

On to `Cc1nc2ccccn2c1P(=S)(c1ccccc1)c1ccccc1`, for which, in assay [9], the Potency entry is “inactive”.

Turning to `O=C(Nc1ncc(Cc2ccc(C(F)(F)F)cc2)s1)c1cn(-c2ccccc2)cn1`, the Potency entry in [8] and in assay [9] was “inactive” each time.

With `[Cl][Pt].[NH2-].[NH2-].c1ccncc1`, the Potency in assay [10] is 11.3 µM (active); in [11] it was 17.9 µM (active); in [12], 7.12 µM (active).

Regarding `O=C(CBr)N1CC([N+](=O)[O-])([N+](=O)[O-])C1`, the Potency in assay [1] is 38.2 µM (active); in assay [2] it was 34 µM (active); in assay [3], 34 µM (active). Moreover, the Potency entry in assay [4] was “inactive”.

Regarding `S=P(c1ccccc1)(c1ccccc1)c1c(-c2ccccc2)[nH]c2ccccc12`, the Potency entry in [9] is “inactive”.

In the case of `COc1ccc(-n2c(C)cc(-c3nnc4n3CCCCC4)c2C)cc1`, the Potency in [10] was 10.1 µM (active); in assay [11] it was 12.7 µM (active); in assay [12] it was 12.7 µM (active). Also, the Potency entry in [9] was “inactive”.

With `C[C@@H](C1CC[C@@]2(O)C3=CC(=O)[C@@H]4C[C@@H](O)[C@@H](O)C[C@]4(C)[C@H]3CC[C@]12C)[C@H](O)CCC(C)(C)O` (some centres undefined), the viability in assay [1] was 104%. Further, the Potency entry in [2], in [3] and in assay [5] was “inactive” each time.

As for `CC1(C)CC(O)CC(C)(C)N1O`, the viability in [1] is 115%. Besides, the Potency entry in [2], in [3], in assay [7], in assay [4], in [5] and in assay [6] was “inactive” in each case.

`C/C(O)=C(\C#N)C(=O)Nc1cc(Br)ccc1Br`: the viability in assay [1] was 90%. The Potency result in assay [2], in [3], in assay [7] and in assay [5] was “inactive” each time.

For the molecule `COC(=O)[C@@]12OC[C@]34[C@H]([C@@H](O)[C@@H]1O)[C@@]1(C)CC(=O)C(O)=C(C)[C@@H]1C[C@H]3OC(=O)[C@H](OC(=O)/C=C(\C)C(C)C)[C@@H]24`, the Potency in assay [1] was 0.0263 µM (active); in [2] it was 0.0074 µM (active); in assay [3], 0.003 µM (active); in assay [4], 0.0033 µM (active); in assay [5] it was 0.0066 µM (active); in assay [6], 0.0059 µM (active).

`CN[C@@H]1Cc2cccc3[nH]c(=O)n(c23)C1`: the viability in [1] is 120%. For the same molecule, the Potency entry in assay [2], in assay [3] and in assay [6] was “inactive” each time.
